Reference: PubChem BioAssay
For some assays here: Potency and affinity values are given separately. Activity calls are given as the source filed them. Unless noted, no rule for the calls is given here.

Tests used:
[1] = antimalarial activity against Dd2 strain (AID 2302;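 active = growth inhibition above 50% at the single 2 µM test dose, taken to imply half-maximal potency below 2 µM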;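 also: 0% = DMSO untreated growth and 100% = chloroquine plus artemisinin killed control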); conditions: P. falciparum Dd2 in RBCs, LDH growth readout, 72 h; at 2 µM; hits give high values
[2] = human hepatoma cell viability loss – ATP luminescence, cytotoxicity control for P. falciparum antimalarial project, primary screen (AID 2303;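 active = inhibition above 50%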;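 also: 0% = DMSO wells and 100% = digitonin-killed cells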); conditions: HepG2 viability, 24-48 h, at 10 µM, hits give high values
[3] = target: L-lactate dehydrogenase (Plasmodium falciparum (isolate CDC / Honduras)) (UniProt Q27743); test: PfLDH activity inhibition – cell lysate, 3D7 strain, counter-screen for P. falciparum growth inhibition project (AID 2304);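 also: 0% = vehicle and 100% = reference inhibitor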; conditions: P. falciparum 3D7 crude extract, LDH APAD/NBT absorbance; at 2 µM; hits give high values
L-lactate dehydrogenase (Plasmodium falciparum (isolate CDC / Honduras)), sequence (Q27743 whole entry, looked up): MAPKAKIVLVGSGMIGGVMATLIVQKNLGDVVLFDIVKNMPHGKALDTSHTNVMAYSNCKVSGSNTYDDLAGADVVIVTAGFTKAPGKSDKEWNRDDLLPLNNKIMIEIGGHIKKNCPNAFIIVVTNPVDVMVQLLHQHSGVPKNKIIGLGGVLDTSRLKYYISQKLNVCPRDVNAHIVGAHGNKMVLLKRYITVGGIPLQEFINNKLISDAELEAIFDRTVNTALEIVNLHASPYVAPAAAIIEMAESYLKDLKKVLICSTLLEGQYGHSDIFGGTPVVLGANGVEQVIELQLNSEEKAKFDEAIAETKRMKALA

[4] = inhibition of 3D7 malaria parasite growth – strain 3D7 (AID 2306);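 also: 0% = DMSO wells and 100% = chloroquine plus artemisinin control wells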; conditions: P. falciparum 3D7 erythrocytic growth, LDH absorbance, 72 h; at 2 µM; hits give high values
[5] = target: Calcium-dependent protein kinase 1 (Plasmodium falciparum (isolate 3D7)) (UniProt P62344); test: PfCDPK1 kinase inhibitors, biochemical, TCAMS library (AID 1159585; cut-off not given, nearly all actives have IC50 up to about 0.98 µM;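 also: inhibitors leave more ATP so luminescence rises with inhibition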); conditions: recombinant PfCDPK1, Kinase-Glo ATP depletion luminescence
Calcium-dependent protein kinase 1 (Plasmodium falciparum (isolate 3D7)), sequence (P62344 whole entry, looked up): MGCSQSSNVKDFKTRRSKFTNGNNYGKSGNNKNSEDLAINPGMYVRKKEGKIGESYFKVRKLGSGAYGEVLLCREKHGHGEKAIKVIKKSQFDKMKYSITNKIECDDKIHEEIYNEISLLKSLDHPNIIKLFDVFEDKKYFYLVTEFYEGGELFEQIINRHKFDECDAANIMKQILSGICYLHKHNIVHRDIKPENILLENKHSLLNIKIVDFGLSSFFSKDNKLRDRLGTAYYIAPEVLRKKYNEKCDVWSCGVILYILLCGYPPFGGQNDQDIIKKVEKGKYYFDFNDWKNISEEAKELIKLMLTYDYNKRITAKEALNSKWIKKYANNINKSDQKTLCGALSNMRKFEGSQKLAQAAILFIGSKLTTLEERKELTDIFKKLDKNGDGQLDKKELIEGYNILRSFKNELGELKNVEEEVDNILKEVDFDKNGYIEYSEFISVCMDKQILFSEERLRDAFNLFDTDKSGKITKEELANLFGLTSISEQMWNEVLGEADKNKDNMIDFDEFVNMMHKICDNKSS

[6] = target: Plasmodium falciparum protein kinase 6 (PK6, PF3D7_1337100) (UniProt Q8IDW1); test: PfPK6 kinase inhibitors, biochemical, TCAMS library (AID 1159586); conditions: recombinant PfPK6, Kinase-Glo ATP depletion luminescence
Plasmodium falciparum protein kinase 6 (PK6, PF3D7_1337100), sequence (Q8IDW1 1-305): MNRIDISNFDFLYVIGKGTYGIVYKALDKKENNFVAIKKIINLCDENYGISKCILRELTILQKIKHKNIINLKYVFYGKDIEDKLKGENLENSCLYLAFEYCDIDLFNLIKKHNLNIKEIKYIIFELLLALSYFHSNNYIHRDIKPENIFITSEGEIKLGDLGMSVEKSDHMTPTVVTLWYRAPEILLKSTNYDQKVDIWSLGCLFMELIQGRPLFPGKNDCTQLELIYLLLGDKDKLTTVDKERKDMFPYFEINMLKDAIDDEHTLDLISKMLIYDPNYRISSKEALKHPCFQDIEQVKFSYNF

[7] = target: Protein kinase 7 (PK7), Plasmodium falciparum 3D7 (PF3D7_0213400) (UniProt Q7YTF7); test: inhibition of Plasmodium PK7 catalytic activity – biochemical, TCAMS antimalarial set, Kinase-Glo luminescence (AID 1159587); conditions: recombinant PfPK7, Kinase-Glo ATP depletion luminescence
Protein kinase 7 (PK7), Plasmodium falciparum 3D7 (PF3D7_0213400), sequence (Q7YTF7 1-343): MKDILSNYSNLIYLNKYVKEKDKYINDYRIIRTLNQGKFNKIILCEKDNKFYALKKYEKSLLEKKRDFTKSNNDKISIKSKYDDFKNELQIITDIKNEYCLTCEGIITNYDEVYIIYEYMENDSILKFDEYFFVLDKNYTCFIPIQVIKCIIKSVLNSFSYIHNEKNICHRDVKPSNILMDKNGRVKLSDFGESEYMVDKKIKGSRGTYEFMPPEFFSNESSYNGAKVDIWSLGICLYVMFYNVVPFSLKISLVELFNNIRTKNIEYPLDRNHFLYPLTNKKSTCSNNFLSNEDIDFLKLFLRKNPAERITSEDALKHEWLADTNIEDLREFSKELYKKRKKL

[8] = target: Calcium-dependent protein kinase 4 (Plasmodium falciparum (isolate 3D7)) (UniProt Q8IBS5); test: PfCDPK4 kinase inhibitors, biochemical, TCAMS library (AID 1159588; cut-off not given, nearly all actives have IC50 up to about 0.91 µM); conditions: recombinant PfCDPK4, Kinase-Glo ATP depletion luminescence
Calcium-dependent protein kinase 4 (Plasmodium falciparum (isolate 3D7)), sequence (Q8IBS5 whole entry, looked up): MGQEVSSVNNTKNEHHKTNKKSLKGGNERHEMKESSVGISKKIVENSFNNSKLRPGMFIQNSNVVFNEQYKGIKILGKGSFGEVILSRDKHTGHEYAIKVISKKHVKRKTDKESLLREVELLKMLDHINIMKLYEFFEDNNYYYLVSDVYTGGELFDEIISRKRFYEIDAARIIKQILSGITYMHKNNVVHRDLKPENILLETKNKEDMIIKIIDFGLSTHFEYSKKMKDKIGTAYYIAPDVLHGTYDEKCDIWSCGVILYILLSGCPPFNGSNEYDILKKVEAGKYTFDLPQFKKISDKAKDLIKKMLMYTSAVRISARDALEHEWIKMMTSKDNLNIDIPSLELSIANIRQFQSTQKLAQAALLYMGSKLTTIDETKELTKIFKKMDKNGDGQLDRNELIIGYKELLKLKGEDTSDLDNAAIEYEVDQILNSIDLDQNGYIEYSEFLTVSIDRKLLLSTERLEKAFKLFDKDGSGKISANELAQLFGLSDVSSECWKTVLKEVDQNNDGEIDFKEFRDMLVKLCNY

O=C(C=Cc1ccc(Cl)c(Cl)c1)NCCCCCN1CCC(CCNC(=O)c2cccc3ccccc23)CC1
inactive: growth inhibition [1] -1% | inhibition [2] 17% | inhibition [3] 4% | outcome [5] | outcome [6] | outcome [7] | outcome [8]
active: growth inhibition [4] 85%

COc1ccc(CCNCCCCCCNCCc2ccc(Cl)cc2)c(Cl)c1OC
inactive: growth inhibition [1] 4% | inhibition [3] 5% | outcome [5] | outcome [6] | outcome [7] | outcome [8]
active: inhibition [2] 88% | growth inhibition [4] 101%

NC(N)=NCCN(Cc1ccccc1)c1ccccc1
active: growth inhibition [1] 98% | growth inhibition [4] 100%
inactive: inhibition [2] 8% | inhibition [3] 3% | outcome [5] | outcome [6] | outcome [7] | outcome [8]

O=C(NC1CCN(Cc2ccsc2)CC1)c1ccc(-c2cccc(C(F)(F)F)c2)s1
active: growth inhibition [4] 88%
inactive: growth inhibition [1] 3% | inhibition [2] 48% | inhibition [3] -2% | outcome [5] | outcome [6] | outcome [7] | outcome [8]

CCCCCN1CCCCC(NS(=O)(=O)c2ccc(C(=O)Nc3cccc(C(F)(F)F)c3)cc2)C1 (stereo not given)
active: growth inhibition [4] 93%
inactive: growth inhibition [1] 2% | inhibition [2] 14% | inhibition [3] -2% | outcome [5] | outcome [6] | outcome [7] | outcome [8]

Cc1cc(C(=O)Nc2ccc3c(c2)CCN3C2CCN(Cc3csc4ccccc34)C2)no1 (stereo not given)
active: growth inhibition [1] 96% | growth inhibition [4] 96%
inactive: inhibition [2] 1% | inhibition [3] 0% | outcome [5] | outcome [6] | outcome [7] | outcome [8]

COc1ccc2nccc([C@@H](O)CN3CCC(c4cc(-c5ccc(Cl)cc5)n[nH]4)CC3)c2n1
inactive: inhibition [2] 43% | inhibition [3] 0% | outcome [5] | outcome [6] | outcome [7] | outcome [8]
active: growth inhibition [1] 56% | growth inhibition [4] 97%

COc1ccc(C(C)Nc2nc(N)c3cc(OC)c(OC)cc3n2)cc1 (stereo not given)
active: growth inhibition [4] 101%
inactive: growth inhibition [1] 28% | inhibition [2] 23% | inhibition [3] -2% | outcome [5] | outcome [6] | outcome [7] | outcome [8]

Cc1noc(NC(=O)c2sc3ccccc3c2O)c1C
active: growth inhibition [1] 50% | growth inhibition [4] 90%
inactive: inhibition [2] -12% | inhibition [3] 0% | outcome [5] | outcome [6] | outcome [7] | outcome [8]

COc1cc2nc(NCCCO)nc(Nc3ccc(Oc4ccccc4)cc3)c2cc1OC
inactive: inhibition [2] 24% | inhibition [3] 0% | outcome [5] | outcome [6] | outcome [7] | outcome [8]
active: growth inhibition [1] 101% | growth inhibition [4] 101%

CCC(C)(C)c1ccc(OCC(O)CN2CCCCC2)c(C(C)(C)CC)c1 (stereo not given)
inactive: growth inhibition [1] 26% | inhibition [2] 14% | inhibition [3] -9% | outcome [5] | outcome [6] | outcome [7] | outcome [8]
active: growth inhibition [4] 91%

CN1CCN(CCCN(Cc2ccc(-c3cccc(CNCc4ccc5c(c4)OCO5)c3)cc2)C(=O)Nc2ccccc2)CC1
inactive: inhibition [3] -7% | outcome [5] | outcome [6] | outcome [7] | outcome [8]
active: growth inhibition [1] 87% | inhibition [2] 51% | growth inhibition [4] 101%

Cc1cc(N2CCCC2)nc(Nc2ccc(NC(=O)c3ccc(Br)o3)cc2)n1
active: growth inhibition [1] 57% | growth inhibition [4] 99%
inactive: inhibition [2] 17% | inhibition [3] 0% | outcome [5] | outcome [6] | outcome [7] | outcome [8]

COc1ccc(CNCc2cccc(-c3cccc(-c4nc5c(C)cccc5[nH]4)c3)c2)cc1
active: growth inhibition [1] 60% | growth inhibition [4] 102%
inactive: inhibition [2] 31% | inhibition [3] -4% | outcome [5] | outcome [6] | outcome [7] | outcome [8]

O=C(/C=C/c1ccc(Cl)c(Cl)c1)NCCCCCN1CCC(c2c[nH]c3c(-c4ccccc4)cccc23)CC1
inactive: growth inhibition [1] 40% | inhibition [3] -2% | outcome [5] | outcome [6] | outcome [7] | outcome [8]
active: inhibition [2] 74% | growth inhibition [4] 99%

O=C(/C=C/c1ccc(Cl)c(Cl)c1)NCCCCCN1CCC(NC(=S)Nc2ccc(Cl)c(Cl)c2)CC1
inactive: inhibition [2] 29% | inhibition [3] 2% | outcome [5] | outcome [6] | outcome [7] | outcome [8]
active: growth inhibition [1] 65% | growth inhibition [4] 99%

CS(=O)(=O)CCNCc1ccc(-c2ccc3c(Nc4ccc(Cl)cc4F)ccnc3c2)o1
inactive: inhibition [2] 6% | inhibition [3] -3% | outcome [5] | outcome [6] | outcome [7] | outcome [8]
active: growth inhibition [1] 98% | growth inhibition [4] 99%

COc1ccc2ncc(F)c(CCN3CC[C@H](NC(=O)c4ccc5c(n4)NC(=O)CS5)[C@H](O)C3)c2n1
inactive: inhibition [2] 20% | inhibition [3] 0% | outcome [5] | outcome [6] | outcome [7] | outcome [8]
active: growth inhibition [1] 88% | growth inhibition [4] 88%

Cc1ccnc(NC(c2cccc(Cl)c2Cl)c2ccc3cccnc3c2O)c1 (stereo not given)
active: growth inhibition [4] 86%
inactive: growth inhibition [1] 38% | inhibition [2] 46% | inhibition [3] 7% | outcome [5] | outcome [6] | outcome [7] | outcome [8]

O=C1CCCN1CCCNCc1cccc(-c2cccc(-c3nc4ccc(F)cc4[nH]3)c2)c1
active: growth inhibition [1] 69% | growth inhibition [4] 100%
inactive: inhibition [2] 6% | inhibition [3] -3% | outcome [5] | outcome [6] | outcome [7] | outcome [8]

CCN(CC)C(=NC(N)=NCCCCCCN=C(N)N=C(Nc1ccc(Cl)cc1)N(CC)CC)Nc1ccc(Cl)cc1
inactive: inhibition [2] 1% | inhibition [3] 8% | outcome [5] | outcome [6] | outcome [7] | outcome [8]
active: growth inhibition [1] 96% | growth inhibition [4] 97%

CC1(C)N=C(N)N=C(N)N1OCC1CCCCC1
active: growth inhibition [1] 97% | inhibition [2] 67% | growth inhibition [4] 94%
inactive: inhibition [3] 4% | outcome [5] | outcome [6] | outcome [7] | outcome [8]

Oc1ccccc1CN1CCN(C(c2ccccc2)c2ccccc2)CC1
inactive: inhibition [2] -4% | inhibition [3] -1% | outcome [5] | outcome [6] | outcome [7] | outcome [8]
active: growth inhibition [1] 90% | growth inhibition [4] 98%

Clc1ccc2c(NN=Cc3cccs3)ccnc2c1
inactive: inhibition [2] -4% | inhibition [3] 2% | outcome [5] | outcome [6] | outcome [7] | outcome [8]
active: growth inhibition [1] 96% | growth inhibition [4] 100%

C=CCc1c(C(=O)NCC23CC4CC(CC(C4)C2)C3)[nH]c2ccccc2c1=O
active: growth inhibition [1] 79% | growth inhibition [4] 86%
inactive: inhibition [2] 40% | inhibition [3] 2% | outcome [5] | outcome [6] | outcome [7] | outcome [8]

COC(=O)c1cccc(CNCc2cccc(-c3ccc(-c4nc5ccccc5[nH]4)s3)c2)c1
inactive: inhibition [2] -2% | inhibition [3] -6% | outcome [5] | outcome [6] | outcome [7] | outcome [8]
active: growth inhibition [1] 59% | growth inhibition [4] 93%

O=C(Nc1ccc(Oc2ccccc2)cc1)N(CCN1CCCC1)Cc1ccc(-c2ccc(CN3CCNCC3)cc2)cc1
inactive: inhibition [2] 48% | inhibition [3] -2% | outcome [5] | outcome [6] | outcome [7] | outcome [8]
active: growth inhibition [1] 90% | growth inhibition [4] 88%

COc1cc(CNc2ncc(-c3ccsc3)c(-c3nccs3)n2)cc(OC)c1
active: growth inhibition [1] 82% | growth inhibition [4] 86%
inactive: inhibition [2] 3% | inhibition [3] -3% | outcome [5] | outcome [6] | outcome [7] | outcome [8]

COc1cc(Cc2cnc(N)nc2N)cc(OCCCCC2NC(=O)NC2=O)c1OC (stereo not given)
active: growth inhibition [4] 94%
inactive: growth inhibition [1] -1% | inhibition [2] 2% | inhibition [3] -3% | outcome [5] | outcome [6] | outcome [7] | outcome [8]

COC(=O)c1cccc(C#CCCOCCCCCCNC[C@H](O)c2cc(Cl)c(N)c(Cl)c2)c1
active: growth inhibition [1] 88% | growth inhibition [4] 97%
inactive: inhibition [2] 12% | inhibition [3] -3% | outcome [5] | outcome [6] | outcome [7] | outcome [8]

Cc1cc2nc(NC3=NC4(c5ccccn5)N=C(Nc5nc6cc(C)c(C)cc6[nH]5)NC4(c4ccccn4)N3)[nH]c2cc1C (stereo not given)
active: growth inhibition [1] 62% | growth inhibition [4] 87%
inactive: inhibition [2] 3% | inhibition [3] -2% | outcome [5] | outcome [6] | outcome [7] | outcome [8]

CN(CCN1CCC(c2c[nH]c3ccccc23)CC1)C(=O)OCCCCCNC(=O)/C=C/c1ccc(Cl)c(Cl)c1
active: growth inhibition [4] 95%
inactive: growth inhibition [1] 44% | inhibition [2] 39% | inhibition [3] -4% | outcome [5] | outcome [6] | outcome [7] | outcome [8]

Cc1nc2nc(N)nc(N)c2c(C)c1Cc1ccccc1
active: inhibition [2] 62% | growth inhibition [4] 95%
inactive: growth inhibition [1] 0% | inhibition [3] 3% | outcome [5] | outcome [6] | outcome [7] | outcome [8]

CC1CCCCN1CCCNc1ncc2c(-c3ccc(NC(=O)Nc4cc(C(F)(F)F)ccc4F)c(F)c3)nn(C)c2n1 (stereo not given)
inactive: inhibition [2] 27% | inhibition [3] 2% | outcome [5] | outcome [6] | outcome [7] | outcome [8]
active: growth inhibition [1] 97% | growth inhibition [4] 101%

Fc1cc(Cl)ccc1Nc1ccnc2cc(-c3ccc(CN4CCNCC4)o3)ccc12
active: growth inhibition [1] 99% | growth inhibition [4] 100%
inactive: inhibition [2] 16% | inhibition [3] 1% | outcome [5] | outcome [6] | outcome [7] | outcome [8]

Cc1[nH]c(C)c(-c2ccc(OCc3cc(F)cc(F)c3)nc2)c(=O)c1Cl
inactive: inhibition [2] 20% | inhibition [3] -6% | outcome [5] | outcome [6] | outcome [7] | outcome [8]
active: growth inhibition [1] 97% | growth inhibition [4] 97%

Oc1cccc2ccc(Nc3ccccn3)nc12
inactive: inhibition [3] 3% | outcome [5] | outcome [6] | outcome [7] | outcome [8]
active: growth inhibition [1] 93% | inhibition [2] 72% | growth inhibition [4] 99%

CC(C)NCc1cc(Nc2ccnc3cc(Cl)ccc23)ccc1O
active: growth inhibition [1] 100% | growth inhibition [4] 102%
inactive: inhibition [2] 27% | inhibition [3] 6% | outcome [5] | outcome [6] | outcome [7] | outcome [8]

CCC(CC)(Cc1ccccc1)NC(=O)[C@H](CC1CCCCC1)Nc1ccc(C#N)c2ccccc12
active: growth inhibition [1] 76% | growth inhibition [4] 95%
inactive: inhibition [2] 4% | inhibition [3] -5% | outcome [5] | outcome [6] | outcome [7] | outcome [8]

Nc1nc(N)c2c(ccc3ccccc32)n1
inactive: growth inhibition [1] 20% | inhibition [3] -1% | outcome [5] | outcome [6] | outcome [7] | outcome [8]
active: inhibition [2] 60% | growth inhibition [4] 98%
